# Inconclusive results are not listed. A call without a number means that no potency is given here. The source holds several records for some structures; these can differ, active in one and inactive in another. The source made the active and inactive calls. Unless noted, calls come from the whole dose curve; as a rule, active = well fitted curve in the direction sought with a large enough effect in the repeat runs; inconclusive = weak or mixed curves; inactive = no such curve, though single readings can be large; an effect the other way counts as inactive or inconclusive.
# Assays:
# [1] = A High-Content qHTS Against Drug Library for the Identification of Small Molecules that Inhibit DYT1 Early Onset Primary Dystonia-Associated Cell Pathology (AID 1645839; calls by dose curve; note: potency is the fitted concentration of half-maximal effect; for % pathology change, negative = correction: series mostly up to about 46 µM)
# Method in brief: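 Flp-In T-REx 293 cells with tetracycline-inducible EGFP-delE hTOR1A (WT EGFP-hTOR1A as reference), 800 cells/well; compound added with tetracycline, 48 h at 37 C. Fixed, permeabilized cells imaged; %pathology (punctate TorsinA) primary, cell count counterscreen.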
# [2] = target: Cytochrome P450 2D6 (Homo sapiens) (UniProt P10635); assay: Cytochrome P450 family 2 subfamily D member 6 (CYP2D6) small molecule antagonists: luciferase biochemical (cell-free) qHTS assay (AID 1645840); note: nearly all actives have a fitted effect of over 55% in size; note: potency is the fitted concentration of half-maximal effect; for activity change, negative = inhibition: series mostly up to about 57 µM
# Sequence of Cytochrome P450 2D6 (Homo sapiens) (P10635 whole entry, looked up): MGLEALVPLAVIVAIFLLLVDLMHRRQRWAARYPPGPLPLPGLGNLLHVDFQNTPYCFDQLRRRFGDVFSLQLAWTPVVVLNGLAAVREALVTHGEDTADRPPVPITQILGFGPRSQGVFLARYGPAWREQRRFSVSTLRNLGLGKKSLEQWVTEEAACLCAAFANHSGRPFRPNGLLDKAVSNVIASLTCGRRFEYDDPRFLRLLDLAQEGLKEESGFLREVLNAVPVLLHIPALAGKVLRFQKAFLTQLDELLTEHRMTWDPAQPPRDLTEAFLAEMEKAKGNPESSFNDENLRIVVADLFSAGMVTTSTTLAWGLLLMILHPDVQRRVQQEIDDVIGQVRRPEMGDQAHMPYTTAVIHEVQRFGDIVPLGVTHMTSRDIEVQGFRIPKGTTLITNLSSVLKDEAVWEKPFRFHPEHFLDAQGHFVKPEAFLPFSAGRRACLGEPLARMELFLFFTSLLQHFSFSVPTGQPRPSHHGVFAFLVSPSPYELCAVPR
# Method in brief: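 P450-Glo luminescent screen: recombinant CYP2D6 enzyme–proluciferin substrate mix preincubated with compound 10 min at room temperature, then NADPH regeneration added for 1 h at room temperature. Detection reagent added for 20 min; luciferin light read as relative luminescence units.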
# [3] = target: Cytochrome P450 2C9 (Homo sapiens) (UniProt P11712); assay: Cytochrome P450 family 2 subfamily C member 9 (CYP2C9) small molecule antagonists: luciferase biochemical (cell-free) qHTS assay (AID 1645842); note: nearly all actives have a fitted effect of over 55% in size; note: potency is the fitted concentration of half-maximal effect; for activity change, negative = inhibition: series mostly up to about 57 µM
# Sequence of Cytochrome P450 2C9 (Homo sapiens) (P11712 whole entry, looked up): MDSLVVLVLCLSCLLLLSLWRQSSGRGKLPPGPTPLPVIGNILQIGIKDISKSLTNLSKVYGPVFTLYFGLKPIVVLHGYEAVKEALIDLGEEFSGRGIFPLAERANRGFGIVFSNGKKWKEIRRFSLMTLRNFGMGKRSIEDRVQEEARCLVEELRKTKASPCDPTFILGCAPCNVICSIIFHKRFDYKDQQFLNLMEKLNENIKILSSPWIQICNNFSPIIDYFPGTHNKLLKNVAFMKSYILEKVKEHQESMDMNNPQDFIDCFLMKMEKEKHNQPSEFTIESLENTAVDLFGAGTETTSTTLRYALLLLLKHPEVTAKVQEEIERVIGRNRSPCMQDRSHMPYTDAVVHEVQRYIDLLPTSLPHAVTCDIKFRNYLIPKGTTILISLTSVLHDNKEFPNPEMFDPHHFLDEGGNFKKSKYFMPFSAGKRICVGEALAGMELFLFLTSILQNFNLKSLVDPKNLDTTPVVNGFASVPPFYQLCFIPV
# Method in brief: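 Luminescence, after 20 min with luciferin detection reagent, reflected CYP2C9 turnover during a 1 h NADPH-driven reaction at 37C. Enzyme-substrate mix contained 0.4% bovine serum albumin and was preincubated with compound 10 min at room temperature.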
# [4] = Primary qHTS for inhibitors of nuclear receptor binding SET domain protein 2 (NSD2) in an isogenic RCH-ACV NSD2 p.E1099K mutant (9B) (AID 1645876; active = well fitted curve in the direction sought with a large enough effect; an effect the other way counts as inactive or inconclusive; note: nearly all actives have a fitted effect of over 70% in size; note: potency is the fitted concentration of half-maximal effect)
# [5] = Primary qHTS for inhibitors of nuclear receptor binding SET domain protein 2 (NSD2) in an RCH-ACV wild type WT cells (2C) (AID 1645877; active = well fitted curve in the direction sought with a large enough effect; an effect the other way counts as inactive or inconclusive; note: nearly all actives have a fitted effect of over 70% in size; note: potency is the fitted concentration of half-maximal effect)
# [6] = target: Cytochrome P450 3A4 (Homo sapiens) (UniProt P08684); assay: Cytochrome P450 family 3 subfamily A member 4 (CYP3A4) small molecule antagonists: luciferase qHTS assay (AID 1645841); note: nearly all actives have a fitted effect of over 45% in size
# Sequence of Cytochrome P450 3A4 (Homo sapiens) (P08684 whole entry, looked up): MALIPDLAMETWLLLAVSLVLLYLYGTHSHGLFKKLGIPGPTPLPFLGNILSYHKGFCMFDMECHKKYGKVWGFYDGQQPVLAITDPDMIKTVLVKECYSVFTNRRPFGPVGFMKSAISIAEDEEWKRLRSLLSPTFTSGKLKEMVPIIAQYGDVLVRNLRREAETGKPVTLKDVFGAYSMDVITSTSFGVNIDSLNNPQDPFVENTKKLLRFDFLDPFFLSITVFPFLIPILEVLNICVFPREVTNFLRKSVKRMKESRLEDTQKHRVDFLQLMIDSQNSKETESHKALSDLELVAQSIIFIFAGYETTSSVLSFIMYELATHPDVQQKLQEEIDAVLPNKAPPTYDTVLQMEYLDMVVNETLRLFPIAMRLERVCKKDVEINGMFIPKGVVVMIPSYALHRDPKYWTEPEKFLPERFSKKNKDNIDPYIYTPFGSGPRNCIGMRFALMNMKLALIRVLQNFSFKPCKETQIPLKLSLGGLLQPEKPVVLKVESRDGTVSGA
# Method in brief: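 P450-Glo CYP3A4 enzyme with proluciferin substrate preincubated 10 min with compound at room temperature, then NADPH regeneration 1 h. Luciferin detection reagent added for 20 min; luminescence recorded. Ketoconazole positive control.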
# [7] = target: N-terminal Xaa-Pro-Lys N-methyltransferase 1 (Homo sapiens) (UniProt Q9BV86); assay: Confirmatory qHTS for Inhibitors of N-terminal methyltransferase 1 (NTMT1): MTaseGlo Assay (AID 1645874; active = well fitted curve in the direction sought with a large enough effect; an effect the other way counts as inactive or inconclusive; note: potency is the fitted concentration of half-maximal effect; nearly all actives have a fitted effect of over 65% in size)
# Sequence of N-terminal Xaa-Pro-Lys N-methyltransferase 1 (Homo sapiens) (Q9BV86 whole entry, looked up): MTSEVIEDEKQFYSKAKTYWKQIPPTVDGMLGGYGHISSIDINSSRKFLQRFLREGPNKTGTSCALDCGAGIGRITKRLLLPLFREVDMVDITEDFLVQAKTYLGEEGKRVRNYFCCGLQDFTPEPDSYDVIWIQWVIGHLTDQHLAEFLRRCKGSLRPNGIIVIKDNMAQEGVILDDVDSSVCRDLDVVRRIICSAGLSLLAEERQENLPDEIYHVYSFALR
# Method in brief: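 Compounds are incubated with 125 nM NTMT1 and 100 uM SAM for 15 min before the SPKRIA peptide (1 uM) starts a 30 min room-temperature methylation. SAH is measured by coupled luciferase luminescence and curves fitted to a Hill equation.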
smiles,measurement,setting,value
O=C1[C@H]2CCCC[C@H]2C(=O)N1CCCCN1CCN(c2nsc3ccccc23)CC1,Potency,[1],inactive
same,Potency,[2],12.3 µM (active)
same,Potency,[3],inactive
same,Potency,[4],21.1 µM (active)
same,Potency,[5],23.7 µM (active)
Nc1ccc(/C=C/c2ccc(N)cc2S(=O)(=O)O)c(S(=O)(=O)O)c1,"% pathology change, negative = correction",[1],12.8% [at 0.369 µM] (inactive)
same,"activity change, negative = inhibition",[2],18.7% [at 0.91 µM] (inactive)
same,"activity change, negative = inhibition",[3],13.7% [at 0.91 µM] (inactive)
same,outcome,[4],inactive [at 0.588 µM]
same,outcome,[5],inactive [at 0.588 µM]
CCOC(=O)[C@H](CCc1ccccc1)N[C@@H](C)C(=O)N1Cc2ccccc2C[C@H]1C(=O)O,Potency,[1],inactive
same,Potency,[2],inactive
same,Potency,[3],6.92 µM (active) and inactive
CCCCCCCCCCCCCCNCCO,Potency,[1],inactive
same,Potency,[2],6.17 µM (active)
same,Potency,[3],inactive
same,Potency,[4],7.5 µM (active)
same,Potency,[5],7.5 µM (active)
CCN(CC)C(=O)N1CCN(C)CC1,Potency,[1],inactive
same,Potency,[2],inactive
same,Potency,[3],inactive
same,Potency,[4],inactive
CN(C)CC/C=C1\c2ccccc2Sc2ccc(Cl)cc21,Potency,[1],12.6 µM (active)
same,Potency,[2],1.23 µM (active)
same,Potency,[3],inactive
CN1CCC[C@@H]1c1cccnc1,Potency,[1],inactive
same,Potency,[2],inactive
same,outcome,[6],inactive
same,Potency,[4],inactive
same,Potency,[5],inactive
OC[C@H]1O[C@H](O[C@]2(CCl)O[C@H](CCl)[C@@H](O)[C@@H]2O)[C@H](O)[C@@H](O)[C@H]1Cl,Potency,[1],inactive
same,Potency,[2],inactive
same,Potency,[3],inactive
same,Potency,[4],inactive
same,Potency,[5],inactive
Cc1ncc(CSSCc2cnc(C)c(O)c2CO)c(CO)c1O,Potency,[1],inactive
same,Potency,[2],7.76 µM (active)
same,Potency,[3],6.17 µM (active)
same,Potency,[4],inactive
same,Potency,[5],inactive
O=C1OCCN1/N=C/c1ccc([N+](=O)[O-])o1,Potency,[1],inactive
Cc1ccnc(NS(=O)(=O)c2ccc(N)cc2)n1,Potency,[1],inactive
same,Potency,[2],inactive
same,Potency,[3],inactive
same,Potency,[4],inactive
same,Potency,[5],inactive
COc1cc(/C=C/C(=O)O[C@H]2CC[C@]34C[C@]35CC[C@]3(C)[C@@H]([C@H](C)CCC=C(C)C)CC[C@@]3(C)[C@@H]5CC[C@H]4C2(C)C)ccc1O,Potency,[1],inactive
same,Potency,[2],inactive
same,Potency,[3],inactive
CC(=O)N/N=C/c1ccc([N+](=O)[O-])o1,Potency,[1],inactive
same,Potency,[2],15.5 µM (active)
same,Potency,[3],inactive
same,Potency,[4],9.44 µM (active)
same,Potency,[5],8.41 µM (active)
NC[C@H]1O[C@H](O[C@H]2[C@H](O[C@@H]3O[C@H](CO)[C@@H](O)[C@H]3O)C(O)[C@H](N)C[C@@H]2N)[C@H](N)[C@@H](O)[C@@H]1O (some centres undefined),"% pathology change, negative = correction",[1],1.85% [at 9.22 µM] (inactive)
same,"activity change, negative = inhibition",[2],6.46% [at 11.5 µM] (inactive)
same,"activity change, negative = inhibition",[3],8.72% [at 11.5 µM] (inactive)
CN1[C@@H]2CC[C@H]1CC(OC(=O)c1c[nH]c3ccccc13)C2 (some centres undefined),Potency,[1],inactive
same,Potency,[2],12.3 µM (active)
same,Potency,[3],inactive
same,Potency,[4],inactive
same,Potency,[5],inactive
Cc1c(C)n(Cc2ccccc2)c2ccc(C(=O)OCCN(C)C)cc12,Potency,[1],11.2 µM (active)
same,Potency,[2],13.8 µM (active)
same,Potency,[3],12.3 µM (active)
same,Potency,[7],5.78 µM (active)
same,Potency,[4],10.6 µM (active)
same,Potency,[5],9.44 µM (active)
CC(O)C(=O)O (centres undefined),Potency,[1],inactive
same,Potency,[2],12.3 µM (active)
same,Potency,[3],inactive
same,Potency,[4],inactive
same,Potency,[5],inactive
NC[C@H]1O[C@H](O[C@H]2[C@H](O)[C@@H](O[C@H]3O[C@H](CO)[C@@H](O)[C@H](N)[C@H]3O)[C@H](N)C[C@@H]2N)[C@H](N)[C@@H](O)[C@@H]1O,Potency,[1],inactive
same,Potency,[2],inactive
same,Potency,[3],inactive
same,Potency,[4],inactive
same,Potency,[5],inactive
CCCCC(CC)CN=C(N)NC(N)=NCCCCCCN=C(N)NC(N)=NCC(CC)CCCC (centres undefined),Potency,[1],11.2 µM (active)
same,Potency,[2],0.617 µM (active)
same,Potency,[3],12.3 µM (active)
same,Potency,[7],18.3 µM (active)
same,Potency,[4],0.75 µM (active)
same,Potency,[5],0.841 µM (active)
CC[N+](CC)(CCNC(=O)C(=O)NCC[N+](CC)(CC)Cc1ccccc1Cl)Cc1ccccc1Cl,Potency,[1],inactive
same,Potency,[2],15.5 µM (active)
same,Potency,[3],inactive
same,Potency,[4],inactive
same,Potency,[5],inactive
Nc1ccn([C@@H]2O[C@H](CO)[C@@H](O)C2(F)F)c(=O)n1,Potency,[1],inactive
same,Potency,[2],inactive
same,outcome,[6],inactive
same,Potency,[3],inactive
O=C1OC2(c3ccc(O)cc3Oc3cc(O)ccc32)c2ccccc21,Potency,[1],7.08 µM (active)
same,Potency,[2],inactive
same,Potency,[3],inactive
CCN1CCN(c2cc3c(cc2F)c(=O)c(C(=O)O)cn3C2CC2)CC1,Potency,[1],inactive
same,Potency,[2],inactive
same,Potency,[3],inactive
same,Potency,[4],inactive
same,Potency,[5],inactive
COC1=CC(=O)C[C@@H](C)[C@]12Oc1c(Cl)c(OC)cc(OC)c1C2=O,Potency,[1],inactive
same,Potency,[2],inactive
same,Potency,[3],inactive
Cc1c(F)c(N2CCNC(C)C2)cc2c1c(=O)c(C(=O)O)cn2C1CC1 (centres undefined),Potency,[1],inactive
same,Potency,[2],inactive
same,Potency,[3],inactive
same,Potency,[4],inactive
same,Potency,[5],inactive
O=C1c2ccccc2C(=O)C1c1ccccc1,Potency,[1],inactive
same,Potency,[2],inactive
same,Potency,[3],inactive
same,Potency,[4],inactive
same,Potency,[5],inactive
NCCc1ccn[nH]1,Potency,[1],inactive
same,Potency,[2],inactive
same,Potency,[3],inactive
same,Potency,[4],inactive
same,Potency,[5],inactive
Nc1nc2ncc(CNc3ccc(C(=O)N[C@@H](CCC(=O)O)C(=O)O)cc3)nc2c(=O)[nH]1,Potency,[1],inactive
same,Potency,[2],inactive
same,Potency,[3],inactive
same,Potency,[4],inactive
same,Potency,[5],inactive
